# Columns and labels:
# Test in all cases: DAPPL (digital affinity profiling via proximity ligation, sequencing); 10 mM Tris-HCl pH 7.5, 50 mM NaCl, 1 mM DTT, 4% glycerol, room temperature, 30 min; GST-TFs on glutathione beads, 16-mer random dsDNA library, 0.1% formaldehyde crosslink after washing; high values mean tight binding
# Settings in all cases: protein: recombinant; tags: N-terminal GST; dsDNA, one strand shown
# [1] = target: T1, ELK1 (Homo sapiens, UniProt P19419 1-428)
# T1 sequence: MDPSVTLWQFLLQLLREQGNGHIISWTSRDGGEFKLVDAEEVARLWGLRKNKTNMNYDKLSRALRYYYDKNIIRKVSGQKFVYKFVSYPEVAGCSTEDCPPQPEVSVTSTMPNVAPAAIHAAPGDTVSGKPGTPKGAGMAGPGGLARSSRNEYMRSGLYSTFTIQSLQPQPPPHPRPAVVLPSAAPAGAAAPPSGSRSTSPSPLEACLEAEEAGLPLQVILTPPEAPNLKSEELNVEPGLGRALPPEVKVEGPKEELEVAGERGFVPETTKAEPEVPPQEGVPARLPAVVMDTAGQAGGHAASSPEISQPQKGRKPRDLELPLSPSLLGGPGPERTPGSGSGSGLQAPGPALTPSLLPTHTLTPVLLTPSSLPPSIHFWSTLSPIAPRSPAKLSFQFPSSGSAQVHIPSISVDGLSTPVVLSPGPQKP
# Summary of the method: (§1)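 GST fusions of human transcription factors were expressed in yeast and captured with glutathione beads. Once given DNA barcodes and pooled alongside a tag-only sample, they were incubated for 30 min at room temperature with 200 nmole of a random double-stranded 16-mer DNA library in Tris/NaCl/DTT/glycerol buffer, then washed, crosslinked (0.1% formaldehyde), proximity-ligated, PCR-amplified and sequenced on an Illumina NextSeq500. The binding signal of each hexamer is its read frequency for a factor divided by its frequency for the tag-only sample.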
# [2] = target: T2, GABPA (Homo sapiens, UniProt Q06546 1-454)
# T2 sequence: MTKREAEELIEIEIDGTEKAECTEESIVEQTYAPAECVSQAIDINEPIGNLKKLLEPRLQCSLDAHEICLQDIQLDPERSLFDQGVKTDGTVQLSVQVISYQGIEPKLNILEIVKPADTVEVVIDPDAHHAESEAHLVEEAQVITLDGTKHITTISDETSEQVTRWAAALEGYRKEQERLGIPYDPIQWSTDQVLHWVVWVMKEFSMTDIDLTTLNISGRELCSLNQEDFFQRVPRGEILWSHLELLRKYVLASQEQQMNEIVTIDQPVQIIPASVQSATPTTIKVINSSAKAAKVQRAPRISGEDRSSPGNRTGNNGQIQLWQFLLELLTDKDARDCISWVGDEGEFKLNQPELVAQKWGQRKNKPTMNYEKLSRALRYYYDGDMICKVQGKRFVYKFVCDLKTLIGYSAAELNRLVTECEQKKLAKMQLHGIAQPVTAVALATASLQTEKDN
# Summary of the method: as §1
# [3] = target: ELF1 (Homo sapiens, UniProt P32519 1-619)
# Chain of ELF1 (P32519 whole entry): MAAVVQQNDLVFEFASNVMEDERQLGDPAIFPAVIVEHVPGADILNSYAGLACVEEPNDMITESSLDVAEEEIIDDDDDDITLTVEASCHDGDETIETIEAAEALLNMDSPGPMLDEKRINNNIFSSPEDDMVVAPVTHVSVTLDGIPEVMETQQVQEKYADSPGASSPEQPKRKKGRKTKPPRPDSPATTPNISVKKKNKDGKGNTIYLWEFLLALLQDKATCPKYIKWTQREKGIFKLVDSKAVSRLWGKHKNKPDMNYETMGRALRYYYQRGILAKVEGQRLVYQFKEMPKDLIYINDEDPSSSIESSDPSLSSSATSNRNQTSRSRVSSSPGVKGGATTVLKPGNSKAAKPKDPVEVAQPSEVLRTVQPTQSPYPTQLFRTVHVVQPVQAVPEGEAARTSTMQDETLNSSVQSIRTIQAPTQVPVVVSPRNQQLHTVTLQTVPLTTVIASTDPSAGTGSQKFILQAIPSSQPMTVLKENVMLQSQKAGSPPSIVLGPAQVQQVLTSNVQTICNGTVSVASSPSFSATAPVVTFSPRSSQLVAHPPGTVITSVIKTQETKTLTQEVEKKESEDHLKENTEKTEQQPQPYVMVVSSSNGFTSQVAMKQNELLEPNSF
# Summary of the method: as §1
# [4] = target: T3, EHF (Homo sapiens, UniProt Q9NZC4 1-300)
# T3 sequence: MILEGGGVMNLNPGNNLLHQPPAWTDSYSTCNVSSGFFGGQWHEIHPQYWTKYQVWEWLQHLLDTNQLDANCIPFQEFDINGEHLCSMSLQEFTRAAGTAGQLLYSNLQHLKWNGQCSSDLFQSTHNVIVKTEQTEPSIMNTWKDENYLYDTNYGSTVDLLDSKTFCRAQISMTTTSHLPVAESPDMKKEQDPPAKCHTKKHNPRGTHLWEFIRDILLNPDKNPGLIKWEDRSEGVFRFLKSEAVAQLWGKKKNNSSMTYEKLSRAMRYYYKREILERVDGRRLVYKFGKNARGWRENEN
# Summary of the method: as §1
# [5] = target: SPIB (Homo sapiens, UniProt Q01892 1-262)
# Chain of SPIB (Q01892 whole entry): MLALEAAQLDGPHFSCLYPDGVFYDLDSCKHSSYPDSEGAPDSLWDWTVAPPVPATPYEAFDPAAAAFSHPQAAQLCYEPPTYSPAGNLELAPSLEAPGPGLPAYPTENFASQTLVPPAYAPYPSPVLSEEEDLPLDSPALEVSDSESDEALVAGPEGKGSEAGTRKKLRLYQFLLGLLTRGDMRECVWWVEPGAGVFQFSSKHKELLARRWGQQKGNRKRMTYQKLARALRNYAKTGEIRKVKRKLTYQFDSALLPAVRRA
# Summary of the method: as §1
# [6] = target: T4, ELK3 (Homo sapiens, UniProt P41970 1-407)
# T4 sequence: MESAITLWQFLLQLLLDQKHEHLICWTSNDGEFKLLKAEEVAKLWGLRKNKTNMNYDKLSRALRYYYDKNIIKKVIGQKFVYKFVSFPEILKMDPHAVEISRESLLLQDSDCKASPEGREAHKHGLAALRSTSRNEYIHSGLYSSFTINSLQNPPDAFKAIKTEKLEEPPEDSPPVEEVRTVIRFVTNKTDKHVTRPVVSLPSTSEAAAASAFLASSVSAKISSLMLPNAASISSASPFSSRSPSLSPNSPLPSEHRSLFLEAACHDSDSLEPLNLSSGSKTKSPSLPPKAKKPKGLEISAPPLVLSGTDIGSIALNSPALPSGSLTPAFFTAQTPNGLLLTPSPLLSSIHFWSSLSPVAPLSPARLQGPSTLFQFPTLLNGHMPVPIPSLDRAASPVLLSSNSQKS
# Summary of the method: as §1
# [7] = target: T5, SPIC (Homo sapiens, UniProt Q8N5J4 1-248)
# T5 sequence: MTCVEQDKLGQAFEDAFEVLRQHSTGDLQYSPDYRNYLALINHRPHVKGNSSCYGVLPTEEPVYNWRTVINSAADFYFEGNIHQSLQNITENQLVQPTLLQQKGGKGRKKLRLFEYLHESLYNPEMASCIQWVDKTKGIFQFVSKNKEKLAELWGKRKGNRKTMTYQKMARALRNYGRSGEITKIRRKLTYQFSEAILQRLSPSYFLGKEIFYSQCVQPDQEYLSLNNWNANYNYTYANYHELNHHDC
# Summary of the method: as §1
# [8] = target: ELF4 (Homo sapiens, UniProt Q99607 1-663)
# Chain of ELF4 (Q99607 whole entry): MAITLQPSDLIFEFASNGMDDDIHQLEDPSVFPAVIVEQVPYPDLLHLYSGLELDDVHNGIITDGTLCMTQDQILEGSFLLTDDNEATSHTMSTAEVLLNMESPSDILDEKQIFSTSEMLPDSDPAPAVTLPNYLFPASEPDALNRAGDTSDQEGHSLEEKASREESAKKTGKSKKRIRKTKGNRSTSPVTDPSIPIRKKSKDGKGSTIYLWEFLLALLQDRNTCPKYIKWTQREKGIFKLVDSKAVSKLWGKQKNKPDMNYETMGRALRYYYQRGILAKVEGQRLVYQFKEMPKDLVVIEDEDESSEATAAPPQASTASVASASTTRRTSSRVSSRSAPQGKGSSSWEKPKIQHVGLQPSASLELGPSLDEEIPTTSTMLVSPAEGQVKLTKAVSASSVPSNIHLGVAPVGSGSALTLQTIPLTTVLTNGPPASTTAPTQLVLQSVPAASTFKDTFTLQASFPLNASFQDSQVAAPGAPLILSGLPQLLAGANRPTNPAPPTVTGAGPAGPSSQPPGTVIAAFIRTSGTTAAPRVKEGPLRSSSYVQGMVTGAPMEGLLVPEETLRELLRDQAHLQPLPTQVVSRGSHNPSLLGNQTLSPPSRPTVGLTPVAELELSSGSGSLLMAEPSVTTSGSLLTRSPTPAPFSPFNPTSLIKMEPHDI
# Summary of the method: as §1
# [9] = target: T6, ELK4 (Homo sapiens, UniProt P28324-2 1-405)
# T6 sequence: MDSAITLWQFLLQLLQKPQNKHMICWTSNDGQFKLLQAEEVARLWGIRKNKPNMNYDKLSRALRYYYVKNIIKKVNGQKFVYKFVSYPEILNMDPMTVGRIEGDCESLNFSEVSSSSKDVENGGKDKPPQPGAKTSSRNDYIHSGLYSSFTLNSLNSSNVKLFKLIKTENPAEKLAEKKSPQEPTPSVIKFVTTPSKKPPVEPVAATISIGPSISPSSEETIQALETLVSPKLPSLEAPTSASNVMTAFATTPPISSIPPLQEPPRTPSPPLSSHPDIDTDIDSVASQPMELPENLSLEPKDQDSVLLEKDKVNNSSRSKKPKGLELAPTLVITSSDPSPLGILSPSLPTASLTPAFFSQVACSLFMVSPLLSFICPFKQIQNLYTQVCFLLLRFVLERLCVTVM
# Summary of the method: as §1
# [10] = target: T7, ELF3 (Homo sapiens, UniProt P78545 1-371)
# T7 sequence: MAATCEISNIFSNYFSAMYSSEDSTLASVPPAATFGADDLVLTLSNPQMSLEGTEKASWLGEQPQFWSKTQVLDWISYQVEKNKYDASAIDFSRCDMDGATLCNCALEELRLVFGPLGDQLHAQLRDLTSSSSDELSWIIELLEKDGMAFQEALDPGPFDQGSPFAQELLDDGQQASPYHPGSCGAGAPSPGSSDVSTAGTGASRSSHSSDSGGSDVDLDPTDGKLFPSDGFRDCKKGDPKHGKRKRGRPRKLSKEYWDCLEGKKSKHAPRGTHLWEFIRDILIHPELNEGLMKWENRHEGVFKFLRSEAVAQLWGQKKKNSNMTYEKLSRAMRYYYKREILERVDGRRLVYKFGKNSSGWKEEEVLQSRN
# Summary of the method: as §1
# [11] = target: ETV1 (Homo sapiens, UniProt P50549 1-477)
# Chain of ETV1 (P50549 whole entry): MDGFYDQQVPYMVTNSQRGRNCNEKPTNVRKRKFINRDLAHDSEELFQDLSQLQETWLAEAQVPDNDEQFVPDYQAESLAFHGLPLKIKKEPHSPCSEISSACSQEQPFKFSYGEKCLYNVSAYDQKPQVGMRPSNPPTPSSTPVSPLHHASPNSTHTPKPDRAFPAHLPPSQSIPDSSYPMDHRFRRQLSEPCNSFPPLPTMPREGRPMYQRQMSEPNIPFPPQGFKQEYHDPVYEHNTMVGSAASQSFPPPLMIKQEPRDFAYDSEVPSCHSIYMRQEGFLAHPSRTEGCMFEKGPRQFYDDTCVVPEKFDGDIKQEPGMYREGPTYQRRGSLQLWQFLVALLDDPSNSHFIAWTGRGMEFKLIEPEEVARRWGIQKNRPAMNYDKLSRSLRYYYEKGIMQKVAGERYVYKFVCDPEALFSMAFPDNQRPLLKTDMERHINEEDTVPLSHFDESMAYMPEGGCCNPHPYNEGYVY
# Summary of the method: as §1
# [12] = target: T8, ETV3L (Homo sapiens, UniProt Q6ZN32 1-361)
# T8 sequence: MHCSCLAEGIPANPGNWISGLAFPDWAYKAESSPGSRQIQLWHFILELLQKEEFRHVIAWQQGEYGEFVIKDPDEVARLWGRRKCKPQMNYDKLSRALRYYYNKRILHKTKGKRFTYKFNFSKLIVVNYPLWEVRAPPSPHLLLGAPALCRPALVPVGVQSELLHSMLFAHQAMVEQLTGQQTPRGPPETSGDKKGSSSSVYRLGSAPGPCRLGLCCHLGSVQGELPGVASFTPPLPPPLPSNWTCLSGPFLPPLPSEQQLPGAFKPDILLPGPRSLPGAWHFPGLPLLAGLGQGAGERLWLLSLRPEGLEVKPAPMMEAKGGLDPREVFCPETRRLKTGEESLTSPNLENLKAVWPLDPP
# Summary of the method: as §1
# [13] = target: T9, ETS2 (Homo sapiens, UniProt P15036 1-469)
# T9 sequence: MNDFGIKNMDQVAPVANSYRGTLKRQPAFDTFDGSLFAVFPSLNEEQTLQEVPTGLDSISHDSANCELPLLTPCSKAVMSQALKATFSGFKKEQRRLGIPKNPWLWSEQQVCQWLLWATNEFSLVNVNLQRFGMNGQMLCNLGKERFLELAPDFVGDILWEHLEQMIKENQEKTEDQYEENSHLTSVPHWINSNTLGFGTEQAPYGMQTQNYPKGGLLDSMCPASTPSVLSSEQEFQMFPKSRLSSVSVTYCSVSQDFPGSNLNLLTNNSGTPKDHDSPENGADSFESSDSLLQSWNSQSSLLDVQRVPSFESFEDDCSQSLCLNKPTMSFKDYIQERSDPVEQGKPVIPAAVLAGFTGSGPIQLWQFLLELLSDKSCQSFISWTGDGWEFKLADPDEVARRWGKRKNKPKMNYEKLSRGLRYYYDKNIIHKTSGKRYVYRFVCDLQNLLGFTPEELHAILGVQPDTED
# Summary of the method: as §1
# [14] = target: T10, SPDEF (Homo sapiens, UniProt O95238 1-335)
# T10 sequence: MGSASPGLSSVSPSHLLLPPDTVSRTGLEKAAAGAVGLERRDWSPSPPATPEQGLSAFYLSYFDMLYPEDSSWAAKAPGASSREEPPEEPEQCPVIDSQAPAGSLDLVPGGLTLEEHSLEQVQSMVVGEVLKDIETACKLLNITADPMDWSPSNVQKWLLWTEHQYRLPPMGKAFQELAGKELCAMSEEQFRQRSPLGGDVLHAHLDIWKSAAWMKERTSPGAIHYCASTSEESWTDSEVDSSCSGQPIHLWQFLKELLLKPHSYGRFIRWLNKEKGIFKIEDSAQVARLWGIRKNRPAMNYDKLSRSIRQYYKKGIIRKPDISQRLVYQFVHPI
# Summary of the method: as §1
# [15] = target: T11, ETV7 (Homo sapiens, UniProt Q9Y603 1-341)
# T11 sequence: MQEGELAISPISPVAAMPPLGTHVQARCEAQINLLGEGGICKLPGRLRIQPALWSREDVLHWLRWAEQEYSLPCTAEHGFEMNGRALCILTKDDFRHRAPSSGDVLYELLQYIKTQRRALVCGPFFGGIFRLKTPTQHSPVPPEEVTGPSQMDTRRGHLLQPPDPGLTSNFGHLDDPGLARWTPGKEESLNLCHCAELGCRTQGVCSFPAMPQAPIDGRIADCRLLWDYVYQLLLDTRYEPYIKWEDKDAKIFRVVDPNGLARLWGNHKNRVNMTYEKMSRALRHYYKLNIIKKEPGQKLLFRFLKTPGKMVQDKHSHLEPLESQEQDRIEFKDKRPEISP
# Summary of the method: as §1
# [16] = target: T12, ETV3 (Homo sapiens, UniProt P41162-2 1-143)
# T12 sequence: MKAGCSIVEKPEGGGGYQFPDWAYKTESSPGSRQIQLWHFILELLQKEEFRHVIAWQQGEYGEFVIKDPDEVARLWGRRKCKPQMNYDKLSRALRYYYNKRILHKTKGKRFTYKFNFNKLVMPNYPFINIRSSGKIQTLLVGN
# Summary of the method: as §1
# [17] = target: ETV6 (Homo sapiens, UniProt P41212 1-452)
# Chain of ETV6 (P41212 whole entry): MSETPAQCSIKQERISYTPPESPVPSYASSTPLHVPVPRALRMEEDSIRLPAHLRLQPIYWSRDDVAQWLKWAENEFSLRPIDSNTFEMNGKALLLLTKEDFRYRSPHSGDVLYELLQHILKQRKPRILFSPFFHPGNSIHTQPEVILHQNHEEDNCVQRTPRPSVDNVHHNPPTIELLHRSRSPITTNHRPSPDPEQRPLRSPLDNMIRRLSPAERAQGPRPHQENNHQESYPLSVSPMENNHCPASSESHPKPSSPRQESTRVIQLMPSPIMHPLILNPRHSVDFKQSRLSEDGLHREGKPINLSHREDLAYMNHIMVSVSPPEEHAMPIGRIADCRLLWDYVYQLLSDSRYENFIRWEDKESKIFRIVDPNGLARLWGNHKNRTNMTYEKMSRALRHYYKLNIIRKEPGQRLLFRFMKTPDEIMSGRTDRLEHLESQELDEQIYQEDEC
# Summary of the method: as §1
sequence,measurement,setting,value
TAGATA,binding signal,[1],"1.03 fold enrichment (6-mer frequency, TF over GST control)"
same,binding signal,[2],"1.1 fold enrichment (6-mer frequency, TF over GST control)"
same,binding signal,[3],"1.06 fold enrichment (6-mer frequency, TF over GST control)"
same,binding signal,[4],"1.06 fold enrichment (6-mer frequency, TF over GST control)"
same,binding signal,[5],"1.05 fold enrichment (6-mer frequency, TF over GST control)"
same,binding signal,[6],"1.02 fold enrichment (6-mer frequency, TF over GST control)"
same,binding signal,[7],"1.17 fold enrichment (6-mer frequency, TF over GST control)"
same,binding signal,[8],"1.07 fold enrichment (6-mer frequency, TF over GST control)"
same,binding signal,[9],"1.08 fold enrichment (6-mer frequency, TF over GST control)"
same,binding signal,[10],"1.08 fold enrichment (6-mer frequency, TF over GST control)"
same,binding signal,[11],"1.06 fold enrichment (6-mer frequency, TF over GST control)"
same,binding signal,[12],"1.12 fold enrichment (6-mer frequency, TF over GST control)"
same,binding signal,[13],"1.05 fold enrichment (6-mer frequency, TF over GST control)"
same,binding signal,[14],"1.06 fold enrichment (6-mer frequency, TF over GST control)"
same,binding signal,[15],"1.02 fold enrichment (6-mer frequency, TF over GST control)"
same,binding signal,[16],"1.01 fold enrichment (6-mer frequency, TF over GST control)"
same,binding signal,[17],"1.01 fold enrichment (6-mer frequency, TF over GST control)"
